Measurements taken from the supplement of paper PMC12024529.
Several values for one entry are separate records, joined by “and”; a condition that tells them apart may be missing. Equal values may be shown once.

These compounds were tested on HEK293 WT BDD-FVIII-Gluc (assay: secreted FVIII-Gluc luciferase Z-score vs DMSO control; higher = more FVIII-Gluc secretion). Conditions: 5 µM.
Experimental: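 Natural plant-compound library (480 compounds, ST catalogue IDs) screened on HEK293 cells stably expressing WT BDD-FVIII-Gaussia luciferase fusion at 5 µM. Secreted Gluc activity in the medium is given as a Z-score relative to DMSO controls.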

SMILES	secreted FVIII-Gluc luciferase Z-score
COc1cccc2oc(-c3ccc(O)cc3)cc(=O)c12	1.3
NCCC(=O)N[C@@H](Cc1cnc[nH]1)C(=O)O	-1.31
O=c1cc(-c2cccc(O)c2)oc2cc(O)ccc12	-0.00771
O=C(O)CNC(=O)c1ccccc1	1.07
C[C@H]1c2ccoc2CC2[C@H]1CCC1[C@@](C)(CC(=O)O)CCC[C@]21C (stereo not given in full)	0.392
CC1(C)CC[C@]2(C(=O)O)CC[C@]3(C)C(=CC[C@@H]4[C@@]5(C)CC[C@H](O)C(C)(C)[C@@H]5CC[C@]43C)[C@@H]2C1	0.157
CC(=O)Nc1nc2nc[nH]c2c(=O)[nH]1	0.475
O=c1cc(-c2ccccc2O)oc2ccc3ccccc3c12	0.197
OCC1(O)OC[C@H](O)[C@@H](O)[C@@H]1O (stereo not given in full)	0.437
O=c1ccn([C@H]2C[C@H](O)[C@@H](CO)O2)c(=O)[nH]1	0.515
Cn1cnc2c1c(=O)[nH]c(=O)n2C	0.889
CC[C@]12CCCN3CCc4c(n(c5ccccc45)C(=O)C1)C32 (stereo not given in full)	0.363
Cc1c(C(=O)O)c(O)cc2c1C(=O)c1c(O)c([C@H]3O[C@H](CO)[C@@H](O)[C@H](O)[C@H]3O)c(O)c(O)c1C2=O	0.527 and 0.738
CC12CCC3c4ccc(O)cc4CCC3C1CCC2=O (stereo not given)	0.301
OCc1ccccc1O[C@@H]1O[C@H](CO)[C@@H](O)[C@H](O)[C@H]1O	0.752
CN1CCC[C@H]1c1cccnc1	0.197
CC(=O)[C@@H]1[C@H]2[C@H](C(=O)[C@H]3OC[C@@H]2O3)[C@H]2C=Cc3ccccc3N21	0.187
CN(C)[C@@H]1C(=O)C(C(=O)NCN2CCCC2)=C(O)[C@@]2(O)C(=O)C3=C(O)c4c(O)cccc4[C@@](C)(O)[C@H]3C[C@@H]12	0.407
COc1cc2ccc(=O)oc2cc1O	0.0462
CC(C)=CCc1c(O)cc(O)c2c1O[C@H](c1ccccc1)CC2=O	-0.692

SMILES	secreted FVIII-Gluc luciferase Z-score
Cc1cc(=O)oc2cc(O[C@@H]3O[C@H](C(=O)O)[C@@H](O)[C@H](O)[C@H]3O)ccc12	0.123
COc1ccc(-c2coc3cc(O)cc(O)c3c2=O)cc1	0.185
C[C@H]1[C@H]2CC[C@H]3[C@@H]4CC=C5C[C@@H](N(C)C)CC[C@]5(C)[C@H]4CC[C@]23CN1C	0.23
N[C@@H](Cc1c[nH]cn1)C(=O)O	0.64
CCCCC/C=C\C/C=C\C/C=C\C/C=C\CCCC(=O)O	0.604
NC(Cc1c[nH]c2ccccc12)C(=O)NCC(=O)O (stereo not given)	-1.06
Cc1c(-c2ccccc2)oc2cc(O)ccc2c1=O	-0.0243
O=C(O)C1(O)CC(O)C(O)C(O)C1 (stereo not given)	0.456
O=c1cc(-c2ccccc2)oc2cccc(O)c12	-0.455
C1CCN2C[C@H]3C[C@H](CN4CCCC[C@@H]34)[C@H]2C1	1.26
N[C@H](Cc1c[nH]c2ccccc12)C(=O)O	0.298
O=C(O)C1=C[C@@H](O)[C@@H](O)[C@H](O)C1	0.3
CC(=O)OC1CCC2(C)C(CCC3(C)C2C(=O)C=C2C4CC(C)(C(=O)OCCN5CCCCC5)CCC4(C)CCC23C)C1(C)C (stereo not given)	0.64
CC/C=C\C/C=C\C/C=C\CCCCCCCC(=O)O	0.636
CN1C(=O)CC[C@H]1c1cccnc1	-0.0585
O=C(/C=C/c1ccc(O)c(O)c1)OC(Cc1ccc(O)c(O)c1)C(=O)O (stereo not given)	0.861
CC(=O)OC1CCC2(C)C(=CCC3C2CC[C@]2(C)C(C(C)=O)CCC32)C1 (stereo not given in full)	0.0308
COc1ccc(C2CC(=O)c3c(O)cc(OC4OC(COC5OC(C)C(O)C(O)C5O)C(O)C(O)C4O)cc3O2)cc1O (stereo not given)	0.438
COc1ccc(-c2coc3ccc(OC4OC(COC(C)=O)C(OC(C)=O)C(OC(C)=O)C4OC(C)=O)cc3c2=O)cc1 (stereo not given)	-1.1
COc1ccc2c(=O)cc(-c3ccccc3)oc2c1O	0.609
